The supplement of paper PMC10127200
Structures can show the parent of a compound that is named as a salt.

How the values were obtained:
Assay in all cases: Euclidean distance of Cell Painting phenotypic profile (signed KS, 77 features) to DMSO centroid (dimensionless distance); 5 or 10 uM (library dependent); higher = stronger phenotypic change vs DMSO (phenoactivity)
Conditions in all cases: 48 h
786-O = system: 786-O
How it was run: (§1)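 Stained cells were imaged confocally at 20X with 9 fields per well, after 48 h of exposure to library compounds at 10 or 5 uM (set by library; 0.1% DMSO final). The cells were five cancer lines and a healthy fibroblast line. From the images, Harmony extracted 77 features, each expressed as a signed Kolmogorov-Smirnov statistic relative to same-plate vehicle wells. Phenoactivity is measured as Euclidean distance to the median vehicle profile, using plate-position-corrected, correlation-weighted profiles averaged across replicates at the top dose.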

A549 = system: A549
How it was run: as §1

DU145 = system: DU145
How it was run: as §1

FB = system: FB
How it was run: as §1

HEPG2 = system: HEPG2
How it was run: as §1

OVCAR4 = system: OVCAR4
How it was run: as §1

SMILES	Euclidean distance (786-O)	Euclidean distance (A549)	Euclidean distance (DU145)	Euclidean distance (FB)	Euclidean distance (HEPG2)	Euclidean distance (OVCAR4)
CC1COc2c(N3CCN(C)CC3)c(F)cc3c(=O)c(C(=O)O)cn1c23 (stereo not given) [Ofloxacin]	1.01	0.65	0.81	0.702	0.545	1.25
CN(C)CCOC(C)(c1ccccc1)c1ccccn1 (stereo not given) [Doxylamine Succinate]	1.09	0.709	1.18	1.42	0.475	1.14
N=C(N)NS(=O)(=O)c1ccc(N)cc1 [Sulfaguanidine]	1.11	0.776	1.03	0.936	0.524	1.55
C[C@H](NC(=O)[C@@H](Cc1ccc2ccccc2c1)NC(=O)[C@@H](C)N)C(=O)N[C@@H](Cc1c[nH]c2ccccc12)C(=O)N[C@H](Cc1ccccc1)C(=O)N[C@@H](CCCCN)C(N)=O	1.39	0.626	1.01	0.873	2.01	1.29
CC(=O)Oc1cccc2c1C(=O)c1c(OC(C)=O)cc(C(=O)O)cc1C2=O [Diacerein]	0.962	0.94	1.19	1.22	0.429	1.51
Cc1cc(O)cc(C)c1Cl [Chloroxylenol]	0.814	0.825	1.13	0.9	0.668	0.718
CC(C)c1nc(CN(C)C(=O)N[C@H](C(=O)N[C@@H](Cc2ccccc2)C[C@H](O)[C@H](Cc2ccccc2)NC(=O)OCc2cncs2)C(C)C)cs1 [Ritonavir]	1.49	1.26	1.08	1.35	1.58	1.77
CC[C@H](C)C(=O)O[C@H]1CCC=C2C=C[C@H](C)[C@H](CC[C@@H]3C[C@@H](O)CC(=O)O3)[C@H]21 [Mevastatin]	2.6	1.88	0.707	3.12	1.43	1.64
COc1cc(C)c(/C=C/C(C)=C/C=C/C(C)=C/C(=O)O)c(C)c1C [Acitretin]	1.13	0.972	0.881	2.31	1.39	1.13
CN(Cc1cnc2nc(N)nc(N)c2n1)c1ccc(C(=O)N[C@@H](CCC(=O)O)C(=O)O)cc1 [Methotrexate]	1.77	3.08	1.05	0.72	1.55	2.57
CN1CC2c3ccccc3Oc3ccc(Cl)cc3C2C1 (stereo not given) [Asenapine]	1.1	0.811	0.805	1.19	1.03	0.94
COC(c1ccccc1)(c1ccccc1)[C@H](Oc1nc(C)cc(C)n1)C(=O)O [Ambrisentan]	1.45	0.738	1.17	0.718	2.03	1.52
CS(=O)(=O)c1ccc(-c2cnc(N)c(C(=O)Nc3ccccc3)n2)cc1	0.811	2.05	1.29	1.27	1.07	1.23
Cc1ccc(N(CC2=NCCN2)c2cccc(O)c2)cc1 [Phentolamine Mesylate]	1.55	0.595	0.949	1.19	1.72	1.1
Cc1cc(C)c(Nc2ccnc(Nc3ccc(C#N)cc3)n2)c(C)c1 [Dapivirine (TMC120)]	2.34	2.56	1.87	1.33	3.09	2.01
Clc1ccc2nsnc2c1NC1=NCCN1 [Tizanidine]	1.07	0.538	0.815	0.569	0.572	0.608
CCOc1ccc(NC(C)=O)cc1 [Phenacetin]	1.38	0.916	1.56	0.94	0.469	1.83
CC(=O)O[C@]1(C(C)=O)CC[C@H]2[C@@H]3C=C(C)C4=CC(=O)CC[C@]4(C)[C@H]3CC[C@@]21C [Megestrol Acetate]	1.71	1.65	1.57	1.46	1.89	1.61
CO[C@@H](C(=O)N1Cc2[nH]nc(NC(=O)c3ccc(N4CCN(C)CC4)cc3)c2C1)c1ccccc1	1.39	1.46	1.66	1.66	1.25	1.03
Nc1ncnc2c1c(-c1cccc(OCc3ccccc3)c1)cn2C1CC(CN2CCCC2)C1 (stereo not given)	2.84	3.18	2.28	3.95	3.36	1.87
NCC[C@H](O)C(=O)N[C@@H]1C[C@H](N)[C@@H](O[C@H]2O[C@H](CN)[C@@H](O)[C@H](O)[C@H]2O)[C@H](O)[C@H]1O[C@H]1O[C@H](CO)[C@@H](O)[C@H](N)[C@H]1O [Amikacin hydrate]	1.52	1.1	0.584	1.08	1.29	1.07
Cc1c(C(=O)NN2CCCCC2)nn(-c2ccc(Cl)cc2Cl)c1-c1ccc(Cl)cc1 [Rimonabant]	1.92	1.17	1.04	0.895	0.664	1.22
CC1(C)CCC(c2ccc(Cl)cc2)=C(CN2CCN(c3ccc(C(=O)NS(=O)(=O)c4ccc(N[C@H](CCN5CCOCC5)CSc5ccccc5)c(S(=O)(=O)C(F)(F)F)c4)cc3)CC2)C1 [ABT-263 (Navitoclax)]	1.75	2.22	1.24	1.16	1.25	0.98
CN(C)CCOC(c1ccc(Cl)cc1)c1ccccn1 (stereo not given) [CarbinoxaMine Maleate]	1.32	0.778	1.98	1.44	0.691	0.935
O=C(Nc1ncc(SCCN2CCCC2)s1)[C@]1(c2ccc(S(=O)(=O)C3CC3)cc2)C[C@H]1C1CCCCC1	5.07	2.38	3.02	3.03	3.45	1.44
Cc1c(F)cc(C(=O)NC2CC2)cc1-c1ccc(C(=O)NCC(C)(C)C)cn1	1.17	0.619	1.23	0.572	0.761	1.09
COc1cc2c(cc1OC)[C@H]1C[C@@H](OC(=O)[C@@H](N)C(C)C)[C@H](CC(C)C)CN1CC2 [Valbenazine tosylate]	0.826	0.503	1.01	0.778	0.752	1.05
O=C(c1ccc(OCCN2CCCCC2)cc1)c1c(-c2ccc(O)cc2)sc2cc(O)ccc12 [Raloxifene]	2.37	2.49	2.15	2.23	2.54	2.52
COc1c(C)c2c(c(O)c1C/C=C(\C)CCC(=O)O)C(=O)OC2 [Mycophenolic acid]	2.65	3.38	1.88	3.04	2.74	3.28
CCCCOc1nc(N)c2c(n1)N(Cc1cccc(CN3CCCC3)c1)CC(=O)N2	1.32	0.517	0.661	0.941	0.589	1
